Experimental data as given in PubChem BioAssay.
Active and inactive are the calls of the source. Unless noted, no rule for the calls is given here.

Columns and labels:
[1] = compound effects on lung adenocarcinoma cell viability – A549, calcein-AM fluorescence, 48 h, basal, profiling panel (AID 1162); settings: higher = more signal; also: test concentration not given here
[2] = compound effects on differentiated 3T3-L1 adipocyte viability – cell-based, 3T3-L1 adipocytes, calcein-AM fluorescence, 48 h, basal, profiling panel (AID 1163); settings: 3T3-L1 adipocytes viability, higher = more signal; also: test concentration not given here
[3] = compound effects on hepatocellular carcinoma cell viability – HepG2, calcein-AM fluorescence, 48 h, basal, profiling panel (AID 1164); settings: higher = more signal; also: test concentration not given here
[4] = compound effects on multiple myeloma cell viability – MM1S, calcein-AM fluorescence, 48 h, basal, profiling panel (AID 1165); settings: higher = more signal;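 also: viability of MM1S multiple myeloma cells under basal unstimulated conditions; test concentration not given here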
[5] = calcein-AM signal in unstimulated myeloma cells – cell-based, calcein-AM fluorescence, 48 h, PK04 Diversity Set, profiling panel (AID 1166); settings: RPMI8226 myeloma viability, higher = more signal;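 also: cells grown under basal conditions without added stimulus; test concentration not given here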
[6] = JC-1 mitochondrial signal, unstimulated HepG2 cells – cell-based, JC-1 fluorescence, 24 h, 100 nL compound, profiling panel (AID 1167); settings: HepG2 mitochondrial potential, higher = more signal; also: test concentration not given here
[7] = JC-1 mitochondrial signal, unstimulated adipocytes – cell-based, JC-1 fluorescence, 3T3-L1 adipocytes, 24 h, 100 nL compound, profiling panel (AID 1168); settings: JC-1 mitochondrial fluorescence, higher = more signal, called active from +8 up or from −8 down; also: test concentration not given here
[8] = JC-1 mitochondrial signal, unstimulated myeloma cells – cell-based, JC-1 fluorescence, RPMI8226, 24 h, 100 nL compound, profiling panel (AID 1169); settings: JC-1 mitochondrial potential fluorescence, higher = more signal; also: test concentration not given here
[9] = JC-1 mitochondrial signal, unstimulated MM1S myeloma – cell-based, JC-1 fluorescence, 24 h, 100 nL compound, profiling panel (AID 1170); settings: MM1S mitochondrial potential, higher = more signal; also: test concentration not given here
[10] = resazurin metabolic signal in A549 cells – cell-based, resazurin fluorescence, 24 h, PK04 Diversity Set, profiling panel (AID 1171); settings: A549 viability, higher = more signal, called active from +8 up or from −8 down; also: test concentration not given here
[11] = resazurin metabolic signal in HepG2 cells – cell-based, resazurin fluorescence, 24 h, PK04 Diversity Set, profiling panel (AID 1172); settings: HepG2 viability, higher = more signal; also: test concentration not given here
[12] = budding yeast growth changes without added modifier – OD600, strain BY4716, 24 h, basal condition, primary screen (AID 1173); settings: S. cerevisiae BY4716 growth, OD600, 24 h; higher = more signal, called active from +8 up or from −8 down
[13] = viability profiling in MM1S myeloma cells – cell-based, resazurin fluorescence, basal, 24 h, PK04 Diversity Set, profiling panel (AID 1174); settings: higher = more signal, called active from +8 up or from −8 down; also: test concentration not given here
[14] = target: Dihydroorotate dehydrogenase (quinone), mitochondrial (Plasmodium falciparum (isolate 3D7)) (UniProt Q08210); test: inhibition of P. falciparum DHODH – biochemical, C-terminal His tag, absorbance 600 nm, primary screen (AID 1175); settings: PfDHODH enzyme, DCIP absorbance 600 nm; higher = more signal, called active from +8 up or from −8 down;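 also: recombinant parasite enzyme with a five histidine tag at its C terminus; test concentration not given here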
[15] = inhibition of PAO1 biofilm formation – strain PAO1, LB-PBS medium, absorbance 600 nm, primary screen (AID 1176); also: test concentration not given here; settings: P. aeruginosa PAO1 growth/biofilm, A600, 12 h; higher = more signal
[16] = growth modulation of vineyard yeast isolate – strain RM11-1a, OD600, basal, 24 h, primary screen (AID 1177);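 also: cultures grown under basal conditions with no added stressor; test concentration not given here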; settings: S. cerevisiae RM11-1a growth, OD600, 24 h; higher = more signal, called active from +8 up or from −8 down
[17] = growth of efflux-deficient E. coli DRC39 – strain DRC39, OD650, 24 h, E. coli filamentation inducers, primary screen (AID 1178);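 also: growth measured as culture turbidity by optical density at 650 nm; test concentration not given here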; settings: E. coli DRC39 acrAB, higher = more signal, called active from +8 up or from −8 down
[18] = growth of efflux-deficient E. coli DRC39 – strain DRC39, OD650, 48 h, E. coli filamentation inducers, primary screen (AID 1179);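 also: screen aims at cell division blockers that make cells filament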; settings: E. coli DRC39 delta-acrAB growth, higher = more signal, called active from +8 up or from −8 down
[19] = viability profiling in RPMI8226 myeloma cells – cell-based, resazurin fluorescence, basal, 24 h, PK04 Diversity Set, profiling panel (AID 1180); settings: higher = more signal;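 also: RPMI8826 multiple myeloma cell line at 5000 cells per well; test concentration not given here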
[20] = target: E3 ubiquitin-protein ligase XIAP (Homo sapiens) (UniProt P98170); test: small molecules binding XIAP protein – biophysical, small-molecule microarray, fluorescence 635 nm, primary screen (AID 1181); settings: higher = more signal;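 also: score merges 667 nm emission and signal to noise over triplicate slides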
E3 ubiquitin-protein ligase XIAP (Homo sapiens), sequence (P98170 whole entry, looked up): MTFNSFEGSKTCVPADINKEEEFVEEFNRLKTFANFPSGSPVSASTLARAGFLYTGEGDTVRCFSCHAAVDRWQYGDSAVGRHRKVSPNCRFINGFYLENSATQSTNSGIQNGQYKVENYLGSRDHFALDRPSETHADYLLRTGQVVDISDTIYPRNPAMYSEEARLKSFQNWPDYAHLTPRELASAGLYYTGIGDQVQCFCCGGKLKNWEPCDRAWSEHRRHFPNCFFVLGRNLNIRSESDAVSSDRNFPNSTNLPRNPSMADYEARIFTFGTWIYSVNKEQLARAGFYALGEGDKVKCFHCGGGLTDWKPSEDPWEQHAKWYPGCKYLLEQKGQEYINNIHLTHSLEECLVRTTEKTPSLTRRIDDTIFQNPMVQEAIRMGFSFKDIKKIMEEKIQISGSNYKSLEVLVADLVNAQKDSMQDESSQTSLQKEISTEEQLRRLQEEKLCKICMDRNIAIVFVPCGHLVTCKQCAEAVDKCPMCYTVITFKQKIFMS

Dihydroorotate dehydrogenase (quinone), mitochondrial (Plasmodium falciparum (isolate 3D7)), sequence (Q08210 whole entry, looked up): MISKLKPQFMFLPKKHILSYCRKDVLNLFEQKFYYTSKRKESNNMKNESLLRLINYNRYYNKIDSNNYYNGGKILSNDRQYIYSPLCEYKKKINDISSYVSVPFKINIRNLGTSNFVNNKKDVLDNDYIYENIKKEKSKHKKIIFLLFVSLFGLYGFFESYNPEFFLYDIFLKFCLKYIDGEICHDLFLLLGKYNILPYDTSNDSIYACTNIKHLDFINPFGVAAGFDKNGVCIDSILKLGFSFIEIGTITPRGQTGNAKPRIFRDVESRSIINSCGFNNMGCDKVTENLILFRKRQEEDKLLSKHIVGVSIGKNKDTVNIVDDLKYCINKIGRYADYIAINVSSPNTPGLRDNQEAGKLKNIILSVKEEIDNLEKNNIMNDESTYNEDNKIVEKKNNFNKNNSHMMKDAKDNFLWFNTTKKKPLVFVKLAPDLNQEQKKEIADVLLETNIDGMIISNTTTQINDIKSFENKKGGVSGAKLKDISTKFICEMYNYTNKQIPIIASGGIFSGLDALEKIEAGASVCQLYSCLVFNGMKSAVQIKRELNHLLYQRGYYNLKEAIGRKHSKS

Structure (SMILES)	z-score [1]	z-score [2]	z-score [3]	z-score [4]	z-score [5]	z-score [6]	z-score [7]	z-score [8]	z-score [9]	z-score [10]	z-score [11]	z-score [12]	z-score [13]	composite z-score [14]	z-score [15]	z-score [16]	z-score [17]	z-score [18]	z-score [19]	composite z-score [20]
CN(C)CCCNC(=O)[C@@]1(C)c2ccccc2C(=O)N(Cc2cc(C(F)(F)F)cc(C(F)(F)F)c2)[C@H]1c1ccc(CO)cc1	-0.434	0.157	0.221	-0.309	-2.36	1.31	-0.36 (inactive)	-0.0152	-0.279	-0.832 (inactive)	-1.19	-0.808 (inactive)	-0.244 (inactive)	0.779 (inactive)	1.98 (inactive)	0.874 (inactive)	0.365 (inactive)	-1.39 (inactive)	-0.0867	-0.239
CCOC(=O)C[C@H]1[C@H](OC(=O)c2ccccc2-c2ccccc2)[C@@H](NC(=O)c2ccc3ccccc3n2)c2cc(OCCCO)ccc2N1C(=O)c1ccc2ccccc2n1	0.923	1.65	0.877	0.497	-0.237	2.39	0.309 (inactive)	0.356	-0.845	0.545 (inactive)	0.922	-1.08 (inactive)	0.833 (inactive)	-0.431 (inactive)	0.719 (inactive)	-0.344 (inactive)	1.33 (inactive)	1.21 (inactive)	-0.19	-0.162
C=CC[C@@H](OC(=O)Nc1ccc(OC)cc1)c1ccc(OCCO)cc1	-0.176	0.048	0.587	-1.2	-2.53	-1.92	-0.451 (inactive)	-0.052	0.19	0.213 (inactive)	-0.197	-3.85 (inactive)	-0.561 (inactive)	0.251 (inactive)	0.438 (inactive)	-0.373 (inactive)	0.411 (inactive)	-0.103 (inactive)	-0.365	0.206
CCCCC(CC)C(O)C1C=CC2C(=O)N(c3ccccc3)C(=O)C2N1Nc1ccc([N+](=O)[O-])cc1 (stereo not given)	-0.561	-0.0969	-0.919	-0.41	-1.1	-1.74	-1.56 (inactive)	0.349	-1.03	-0.451 (inactive)	-0.383	-0.148 (inactive)	-0.201 (inactive)	0.41 (inactive)	0.837 (inactive)	-0.066 (inactive)	-0.948 (inactive)	-0.979 (inactive)	-0.759	-0.02
Cc1ccc(S[C@]2(C(=O)NCC(F)(F)F)CC(=O)N(Cc3ccccc3)[C@@H]2c2ccc(CO)cc2)cc1	0.149	0.787	-0.479	0.0646	-1.28	0.0177	-0.291 (inactive)	0.871	-0.686	0.42 (inactive)	-0.991	-0.185 (inactive)	0.546 (inactive)	-0.309 (inactive)	-0.131 (inactive)	-0.629 (inactive)	0.163 (inactive)	-0.0965 (inactive)	0.342	0.4
O=C1c2ccccc2[C@](Cc2ccccc2I)(C(=O)NCc2ccccc2)[C@H](c2ccc(CO)cc2)N1C1CCCCC1	-0.475	1.03	-0.36	-2.3	-1.99	1.36	-0.424 (inactive)	0.173	0.551	0.623 (inactive)	-0.176	-0.453 (inactive)	0.485 (inactive)	-0.567 (inactive)	0.214 (inactive)	-0.871 (inactive)	0.852 (inactive)	-0.14 (inactive)	0.489	0.182
COC(=O)[C@@]1(Cc2ccccc2)[C@H]2c3cc(C(=O)N4CCCC4)[nH]c3C[C@H]2CN1C(=O)c1ccccc1	-1.12	0.904	-0.585	0.277	-1.17	0.288	-1.17 (inactive)	-0.786	-0.28	0.412 (inactive)	-0.6	0.146 (inactive)	-0.89 (inactive)	-0.171 (inactive)	0.026 (inactive)	0.198 (inactive)	-0.79 (inactive)	-0.548 (inactive)	-0.183	-0.247
O=C1OCCC=C[C@H]2OC34C=CCN(c5ccc(Cl)cc5)C(=O)[C@H]3N(CCCCCO)C(=O)[C@@H]4C12 (stereo not given in full)	0.657	0.0279	1.11	1.54	-0.579	0.989	1.14 (inactive)	0.211	0.0628	1.03 (inactive)	1.25	-0.508 (inactive)	0.89 (inactive)	-0.417 (inactive)	-0.525 (inactive)	-0.429 (inactive)	1.68 (inactive)	1.83 (inactive)	0.599	0.23
[N-]=[N+]=Nc1ccccc1[C@@H]1OC(c2ccc(OCCCO)cc2)=N[C@]1(CCS(=O)(=O)c1ccccc1)C(=O)NCCN1CCOCC1	0.652	1.37	-0.229	0.351	-1.58	0.0652	-0.783 (inactive)	-0.465	-1.2	0.465 (inactive)	-0.376	-1.32 (inactive)	-0.195 (inactive)	0.313 (inactive)	0.236 (inactive)	-0.309 (inactive)	0.833 (inactive)	-0.278 (inactive)	-0.659	-0.34
